Results as given in the supplement of paper PMC10849652.
Of roughly 7,900 targets only a part is listed; those with a hit were picked by preference. About 0.6% of all pairs of compound and target were hits. Values without a mark were called inactive.

How the values were obtained:
Experiment in all cases: log2 fold change, soluble protein after heating vs DMSO (PISA); higher = thermal stabilisation; K562 cells, 10 uM, 30 min; active = over 0.2 and 3.5 SD of the protein, either way, in both replicates (recomputed)
erlotinib = compound: C#Cc1cccc(Nc2ncnc3cc(OCCOC)c(OCCOC)cc23)c1 [erlotinib]
In short: (§1)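 K562 cells at 2×10^6 cells/mL were exposed to 10 μM compound for 30 min, then aliquots were heated for 3 min across 48°C-58°C, pooled, and extracted in PBS containing 0.5% NP-40 at 4°C. The supernatant after 21,000xg for 90 min was taken as soluble protein and measured by TMTpro 16plex LC-MS/MS with channel sums equalised. Thermal stability is reported relative to control samples, with values from duplicates. Fold changes are given on a log2 scale.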

[1] = compound: C/C(=N\NC(=O)C1=CC(=CC=C1)S(=O)(=O)N2CCOCC2)/C3=C(C=CC(=C3)Cl)O
In short: as §1

[2] = compound: C1=CC(=C(C=C1Cl)C2=NC3=NC=CN=C3C(=N2)NC4=CC=NC=C4)F
In short: as §1

[3] = compound: C1=CC(=CC=C1C2=NC3=C(N2)C=C(C=C3)C(=O)N)OC4=CC=C(C=C4)Cl
In short: as §1

[4] = compound: C1=CC2=C(C=CC(=C2)/C=C\3/C(=O)NC(=NCC4=CC=CS4)S3)N=C1
In short: as §1

[5] = compound: C1=CC2=NC=CN=C2C=C1/C=C/3\C(=O)NC(=O)S3
In short: as §1

[6] = compound: C1=CC=C(C=C1)C2=NC(=C(N2)C3=CC=NC=C3)C4=CC(=C(C=C4)Cl)O
In short: as §1

[7] = compound: C1=CC=C2C(=C1)C3=NNC4=CC=CC(=C43)C2=O
In short: as §1

[8] = compound: C1CCN(C1)C(=O)NC2=CC=CC(=C2)NC3=NC=C(C(=N3)NCCC4=CN=CN4)Br
In short: as §1

[9] = compound: C1CN(CCC1(CC2=CC=C(C=C2)Cl)N)C3=NC=NC4=C3C=CN4
In short: as §1

IRAK-1-4 Inhibitor I = compound: C1COCCN1CCN2C3=CC=CC=C3N=C2NC(=O)C4=CC(=CC=C4)[N+](=O)[O-] [IRAK-1-4 Inhibitor I]
In short: as §1

ibrutinib = compound: C=CC(=O)N1CCC[C@@H](n2nc(-c3ccc(Oc4ccccc4)cc3)c3c(N)ncnc32)C1 [ibrutinib]
In short: as §1

[10] = compound: CC(=O)c1cnc2ccc(-c3cc(Cl)c(O)c(Cl)c3)nc2c1N[C@H]1CC[C@H](CN(C)C)CC1
In short: as §1

ralimetinib = compound: CC(C)(C)Cn1c(N)nc2ccc(-c3[nH]c(C(C)(C)C)nc3-c3ccc(F)cc3)nc21 [ralimetinib]
In short: as §1

[11] = compound: CC(C)(O)CC(=O)NCCn1ccc2ncnc(Nc3ccc(Oc4cccc(C(F)(F)F)c4)c(Cl)c3)c21
In short: as §1

[12] = compound: CC(C)C1=C2N=C(C=C(N2N=C1)NCC3=CC=CC=C3)NCCCCCCN
In short: as §1

[13] = compound: CC(C)C[C@@H](C=O)NC(=O)[C@H](CC(C)C)NC(=O)[C@H](CC(C)C)NC(=O)OCc1ccccc1
In short: as §1

pinometostat = compound: CC(C)N(C[C@H]1O[C@@H](n2cnc3c(N)ncnc32)[C@H](O)[C@@H]1O)[C@H]1C[C@@H](CCc2nc3cc(C(C)(C)C)ccc3[nH]2)C1 [pinometostat]
In short: as §1

[14] = compound: CC1=C(C(CC(=O)N1)C2=CC=C(C=C2)C(F)(F)F)C(=O)NC3=C(C=C4C(=C3)C=NN4)F
In short: as §1

[15] = compound: CC1=C(C2=C(C=C1)C(=O)C3=CC=CC=C3N2CCCN)C
In short: as §1

UniProt Q96JM3, sequence (Q96JM3 whole entry, looked up): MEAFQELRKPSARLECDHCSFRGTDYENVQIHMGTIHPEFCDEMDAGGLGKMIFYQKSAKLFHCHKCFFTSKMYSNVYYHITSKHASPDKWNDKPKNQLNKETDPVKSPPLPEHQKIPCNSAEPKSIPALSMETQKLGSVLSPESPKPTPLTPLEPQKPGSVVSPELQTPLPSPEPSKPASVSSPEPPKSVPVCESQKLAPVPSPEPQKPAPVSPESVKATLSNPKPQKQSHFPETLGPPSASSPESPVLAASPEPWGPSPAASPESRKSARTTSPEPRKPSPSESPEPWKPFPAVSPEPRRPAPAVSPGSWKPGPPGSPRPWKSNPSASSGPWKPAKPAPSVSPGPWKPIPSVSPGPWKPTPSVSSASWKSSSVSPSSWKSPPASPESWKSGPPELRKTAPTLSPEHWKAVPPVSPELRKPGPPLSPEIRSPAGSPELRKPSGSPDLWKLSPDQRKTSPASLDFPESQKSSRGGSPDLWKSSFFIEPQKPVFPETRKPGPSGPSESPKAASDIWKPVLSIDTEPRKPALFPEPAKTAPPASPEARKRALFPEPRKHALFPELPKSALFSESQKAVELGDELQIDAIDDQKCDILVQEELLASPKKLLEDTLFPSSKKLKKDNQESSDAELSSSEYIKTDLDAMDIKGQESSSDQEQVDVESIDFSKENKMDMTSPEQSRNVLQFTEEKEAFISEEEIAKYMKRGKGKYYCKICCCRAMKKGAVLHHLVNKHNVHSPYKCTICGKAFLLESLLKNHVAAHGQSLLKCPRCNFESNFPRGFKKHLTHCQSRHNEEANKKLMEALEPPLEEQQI
UniProt P50416, sequence (P50416 whole entry, looked up): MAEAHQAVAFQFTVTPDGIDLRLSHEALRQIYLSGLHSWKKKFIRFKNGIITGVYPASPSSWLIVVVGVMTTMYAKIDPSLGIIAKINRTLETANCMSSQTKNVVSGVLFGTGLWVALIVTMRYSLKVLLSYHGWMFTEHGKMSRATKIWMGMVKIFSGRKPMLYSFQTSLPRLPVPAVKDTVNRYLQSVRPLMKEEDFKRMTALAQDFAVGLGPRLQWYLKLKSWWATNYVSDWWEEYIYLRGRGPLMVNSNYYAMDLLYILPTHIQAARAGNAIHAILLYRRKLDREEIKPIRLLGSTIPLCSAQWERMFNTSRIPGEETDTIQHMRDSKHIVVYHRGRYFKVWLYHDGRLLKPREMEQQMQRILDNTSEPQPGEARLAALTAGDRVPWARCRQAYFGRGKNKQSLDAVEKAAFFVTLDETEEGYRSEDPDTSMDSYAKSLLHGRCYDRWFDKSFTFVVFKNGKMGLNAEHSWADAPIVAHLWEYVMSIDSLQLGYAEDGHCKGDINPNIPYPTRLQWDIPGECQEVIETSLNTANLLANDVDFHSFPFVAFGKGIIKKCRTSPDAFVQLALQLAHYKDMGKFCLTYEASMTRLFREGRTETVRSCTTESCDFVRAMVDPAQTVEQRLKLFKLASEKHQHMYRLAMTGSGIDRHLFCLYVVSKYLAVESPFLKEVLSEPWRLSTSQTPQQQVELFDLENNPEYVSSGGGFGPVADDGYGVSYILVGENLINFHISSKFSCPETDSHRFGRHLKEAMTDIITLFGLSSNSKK
UniProt Q9NRR8, sequence (Q9NRR8 whole entry, looked up): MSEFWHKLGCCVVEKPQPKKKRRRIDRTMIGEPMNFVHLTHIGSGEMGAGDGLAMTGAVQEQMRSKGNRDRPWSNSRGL
UniProt P19397, sequence (P19397 whole entry, looked up): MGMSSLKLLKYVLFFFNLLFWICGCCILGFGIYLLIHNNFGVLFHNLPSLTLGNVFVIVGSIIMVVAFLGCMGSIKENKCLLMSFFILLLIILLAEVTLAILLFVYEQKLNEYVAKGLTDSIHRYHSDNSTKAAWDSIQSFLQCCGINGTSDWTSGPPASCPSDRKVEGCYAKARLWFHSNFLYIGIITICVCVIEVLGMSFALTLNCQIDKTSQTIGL
UniProt Q99653, sequence (Q99653 whole entry, looked up): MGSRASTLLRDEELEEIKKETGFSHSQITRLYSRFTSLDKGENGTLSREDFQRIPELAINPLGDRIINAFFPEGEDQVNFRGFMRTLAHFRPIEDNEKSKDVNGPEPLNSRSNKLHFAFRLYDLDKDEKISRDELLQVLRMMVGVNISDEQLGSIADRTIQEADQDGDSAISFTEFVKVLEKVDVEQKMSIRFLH
UniProt Q9UHN6, sequence (Q9UHN6 whole entry, looked up): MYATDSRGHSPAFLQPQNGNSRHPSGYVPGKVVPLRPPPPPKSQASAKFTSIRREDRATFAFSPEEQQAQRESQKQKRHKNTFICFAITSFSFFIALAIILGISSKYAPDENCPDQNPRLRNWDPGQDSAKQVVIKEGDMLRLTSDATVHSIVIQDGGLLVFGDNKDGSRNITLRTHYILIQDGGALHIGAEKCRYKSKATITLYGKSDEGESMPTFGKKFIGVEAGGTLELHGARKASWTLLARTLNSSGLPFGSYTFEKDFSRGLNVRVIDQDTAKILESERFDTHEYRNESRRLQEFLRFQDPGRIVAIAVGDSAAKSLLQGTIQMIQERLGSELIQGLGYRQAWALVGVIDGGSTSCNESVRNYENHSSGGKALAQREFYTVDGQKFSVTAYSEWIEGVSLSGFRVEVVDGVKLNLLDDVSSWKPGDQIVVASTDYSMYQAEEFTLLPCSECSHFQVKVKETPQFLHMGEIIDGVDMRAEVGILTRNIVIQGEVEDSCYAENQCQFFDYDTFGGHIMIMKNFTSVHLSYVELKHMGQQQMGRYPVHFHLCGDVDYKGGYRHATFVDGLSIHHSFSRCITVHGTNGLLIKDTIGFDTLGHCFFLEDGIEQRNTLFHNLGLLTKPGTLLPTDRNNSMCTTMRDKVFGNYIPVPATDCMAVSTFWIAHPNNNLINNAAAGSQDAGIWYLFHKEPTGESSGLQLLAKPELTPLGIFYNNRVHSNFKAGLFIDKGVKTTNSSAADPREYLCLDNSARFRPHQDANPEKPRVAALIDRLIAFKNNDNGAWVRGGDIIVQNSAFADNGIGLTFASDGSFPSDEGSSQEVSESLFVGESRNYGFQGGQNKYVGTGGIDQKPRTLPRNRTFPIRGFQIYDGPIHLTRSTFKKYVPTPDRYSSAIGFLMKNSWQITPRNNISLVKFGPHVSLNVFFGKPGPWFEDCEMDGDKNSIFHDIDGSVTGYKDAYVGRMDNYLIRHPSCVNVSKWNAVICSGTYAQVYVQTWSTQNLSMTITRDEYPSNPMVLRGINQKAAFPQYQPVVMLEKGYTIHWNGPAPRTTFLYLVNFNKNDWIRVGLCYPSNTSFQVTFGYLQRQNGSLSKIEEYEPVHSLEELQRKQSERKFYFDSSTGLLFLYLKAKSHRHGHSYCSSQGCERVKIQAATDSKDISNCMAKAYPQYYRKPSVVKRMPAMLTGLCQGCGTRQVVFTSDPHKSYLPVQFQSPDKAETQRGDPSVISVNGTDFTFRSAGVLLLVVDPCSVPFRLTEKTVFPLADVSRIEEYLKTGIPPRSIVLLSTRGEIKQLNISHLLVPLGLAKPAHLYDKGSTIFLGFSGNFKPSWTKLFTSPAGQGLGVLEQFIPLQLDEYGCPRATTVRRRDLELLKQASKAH
UniProt Q8NHZ8, sequence (Q8NHZ8 whole entry, looked up): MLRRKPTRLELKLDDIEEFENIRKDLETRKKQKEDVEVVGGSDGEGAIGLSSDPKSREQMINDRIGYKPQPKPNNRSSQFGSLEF
UniProt P55060, sequence (P55060 whole entry, looked up): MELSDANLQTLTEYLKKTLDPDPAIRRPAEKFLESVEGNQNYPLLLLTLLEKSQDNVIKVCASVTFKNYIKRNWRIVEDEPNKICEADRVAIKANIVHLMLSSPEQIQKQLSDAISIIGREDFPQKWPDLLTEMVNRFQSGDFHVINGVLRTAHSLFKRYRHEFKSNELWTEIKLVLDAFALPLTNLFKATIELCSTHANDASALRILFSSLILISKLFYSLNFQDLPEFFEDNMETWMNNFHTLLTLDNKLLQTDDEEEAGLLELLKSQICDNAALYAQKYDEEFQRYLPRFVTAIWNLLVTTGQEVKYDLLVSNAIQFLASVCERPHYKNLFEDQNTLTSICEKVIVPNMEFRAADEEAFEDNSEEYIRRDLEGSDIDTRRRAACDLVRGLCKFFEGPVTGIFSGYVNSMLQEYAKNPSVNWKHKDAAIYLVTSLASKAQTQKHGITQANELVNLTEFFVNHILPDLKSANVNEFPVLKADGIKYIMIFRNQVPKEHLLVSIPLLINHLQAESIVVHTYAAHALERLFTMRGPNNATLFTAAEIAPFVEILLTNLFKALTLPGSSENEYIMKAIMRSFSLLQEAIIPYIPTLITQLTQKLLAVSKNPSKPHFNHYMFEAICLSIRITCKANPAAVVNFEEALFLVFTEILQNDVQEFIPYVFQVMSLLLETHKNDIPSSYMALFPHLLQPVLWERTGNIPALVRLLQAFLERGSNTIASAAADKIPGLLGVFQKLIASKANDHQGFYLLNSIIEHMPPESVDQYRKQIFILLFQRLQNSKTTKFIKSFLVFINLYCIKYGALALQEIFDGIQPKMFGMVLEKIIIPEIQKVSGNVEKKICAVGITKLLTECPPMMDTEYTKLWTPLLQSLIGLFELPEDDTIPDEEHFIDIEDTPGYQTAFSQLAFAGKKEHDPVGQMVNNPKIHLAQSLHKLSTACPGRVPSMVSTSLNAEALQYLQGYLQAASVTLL
UniProt P46108, sequence (P46108 whole entry, looked up): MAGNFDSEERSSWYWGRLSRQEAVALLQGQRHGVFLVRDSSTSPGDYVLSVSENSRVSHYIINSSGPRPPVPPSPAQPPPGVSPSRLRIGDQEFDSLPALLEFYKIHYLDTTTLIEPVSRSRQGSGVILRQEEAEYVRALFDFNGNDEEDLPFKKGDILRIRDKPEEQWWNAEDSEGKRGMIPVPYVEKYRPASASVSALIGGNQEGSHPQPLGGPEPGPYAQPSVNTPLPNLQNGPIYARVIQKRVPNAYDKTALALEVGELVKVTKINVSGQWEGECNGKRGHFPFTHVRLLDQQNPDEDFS
UniProt P61024, sequence (P61024 whole entry, looked up): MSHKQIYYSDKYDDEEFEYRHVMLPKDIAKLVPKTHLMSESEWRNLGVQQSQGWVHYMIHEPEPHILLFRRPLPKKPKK

Target	log2 fold change (erlotinib)	log2 fold change [1]	log2 fold change [2]	log2 fold change [3]	log2 fold change [4]	log2 fold change [5]	log2 fold change [6]	log2 fold change [7]	log2 fold change [8]	log2 fold change [9]	log2 fold change (IRAK-1-4 Inhibitor I)	log2 fold change (ibrutinib)	log2 fold change [10]	log2 fold change (ralimetinib)	log2 fold change [11]	log2 fold change [12]	log2 fold change [13]	log2 fold change (pinometostat)	log2 fold change [14]	log2 fold change [15]
CHP1 (UniProt Q99653)	-0.022	0.024	0.097	0.012	-0.056	0.008	0.287 (active)	0.006	-0.07	0.091	0.091	-0.024	0.001	0.145	-0.017	0.017	-0.061	-0.02	-0.017	-0.047
CHST11 (UniProt Q9NPF2)	-0.061	0.082	0.046	-0.054	-0.118	0.007	0.161	0.057	0.002	-0.067	-0.002	-0.032	0.063	-0.406	0.057	-0.257	-0.17	0.084	-0.006	-0.058
CD81 (UniProt P60033)	-0.065	0.033	0.059	0.039	-0.065	0.059	0.013	-0.043	0.098	0.206	0.027	0.007	-0.026	-0.045	-0.018	0.33	-0.122	-0.05	0.004	-0.01
CDC42SE1 (UniProt Q9NRR8)	0.078	0.041	-0.005	0.014	0.021	0	-0.009	-0.207	0.023	-0.012	0.066	0.049	-0.004	0.021	0.042	-0.111	0.074	0.11	0.282	0.015
CRK (UniProt P46108)	-0.022	0.035	-0.002	-0.012	-0.011	0.03	-0.076	0.049	0.016	0.001	-0.046	-0.097	-0.887 (active)	-0.013	-0.007	-0.003	0.032	-0.037	-0.011	0.07
CKS1B (UniProt P61024)	-0.014	0	0.028	-0.013	0.044	0.029	0.11	-0.045	-0.012	0.034	-0.011	-0.008	-0.127	0.222 (active)	0.001	0.027	-0.031	-0.044	0.036	0.054
CSK (UniProt P41240)	0.023	0.031	-0.038	0.005	0.056	-0.022	0.024	-0.02	-0.034	-0.05	-0.016	0.074	0.111	0.011	-0.034	-0.131	0.031	0	-0.016	-0.011
CSE1L (UniProt P55060)	-0.005	0.056	0.064	-0.033	0	0.052	0.012	-0.044	0.028	-0.04	0.001	-0.028	0.033	-0.011	-0.144	-0.145	-0.029	-0.027	-0.008	-0.02
C16orf58 (UniProt Q96GQ5)	0.033	0.01	0.051	0.023	0.061	0.042	-0.001	-0.021	0.006	0.036	0.031	-0.022	0.01	-0.017	-0.045	-0.199	0.001	0.005	0.001	0.045
CEMIP2 (UniProt Q9UHN6)	0.076	0.018	-0.042	0.001	0.087	0.029	-0.071	-0.066	0.084	0.041	0	0.096	-0.045	-0.023	-0.026	0.122	0.11	-0.035	-0.211	0.057
CDC123 (UniProt O75794)	-0.039	0.038	0.011	0.036	-0.021	0.032	0.048	-0.001	-0.001	0.023	-0.023	-0.009	-0.026	-0.015	-0.088	-0.05	0.037	-0.009	0	0.001
CPT1A (UniProt P50416)	-0.008	0.042	-0.111	0.008	-0.028	-0.096	0	0.081	-0.055	0.076	-0.163	-0.024	-0.103	0.05	0.049	0.195	-0.03	0.06	-0.109	-0.047
CDC26 (UniProt Q8NHZ8)	-0.096	0.16	-0.046	0.034	-0.542 (active)	0.025	0.355	0.037	-0.137	-0.022	-0.014	-0.003	0.099	0.188	0.007	-0.01	-0.04	-0.128	0.005	0.049
CREB3L2 (UniProt Q70SY1)	0.424	0.104	0.057	-0.264	0.113	-0.174	-0.1	-0.045	-0.206	0.173	0.055	0.168	-0.108	-0.01	-0.08	0.322	0.607	-0.193	-0.058	0.074
CHAMP1 (UniProt Q96JM3)	0.083	0.004	0.075	0.03	0.023	0.014	-0.01	-0.06	0.004	0.064	0.047	0.066	-0.207	0.033	-0.036	-0.047	-0.015	0.034	0.004	-0.23 (active)
CD53 (UniProt P19397)	0.041	0.028	0.059	-0.006	0.064	0.01	-0.221	-0.086	-0.001	-0.007	0.097	0.033	-0.026	-0.24	-0.021	0.229	0.051	-0.014	-0.004	0.105
